This is a sample that favours compounds with a hit; in the whole collection about 28% have one here.
CYP2C19 inh: human CYP2C19 inhibition. CYP2C19 Supersomes, luciferin-H EGE luminescence, 30 min. P33261. inhibition, % at 5 µM. 21% of 96,000 active;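 active = CYP2C19 inhibition above a set limit at 5 µM in the primary screen, cut at about 50% in these data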;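 also: plate controls were negative control wells for no effect and 2.5 mM tranylcypromine positive control for full effect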
Target sequence (P33261 whole entry, looked up): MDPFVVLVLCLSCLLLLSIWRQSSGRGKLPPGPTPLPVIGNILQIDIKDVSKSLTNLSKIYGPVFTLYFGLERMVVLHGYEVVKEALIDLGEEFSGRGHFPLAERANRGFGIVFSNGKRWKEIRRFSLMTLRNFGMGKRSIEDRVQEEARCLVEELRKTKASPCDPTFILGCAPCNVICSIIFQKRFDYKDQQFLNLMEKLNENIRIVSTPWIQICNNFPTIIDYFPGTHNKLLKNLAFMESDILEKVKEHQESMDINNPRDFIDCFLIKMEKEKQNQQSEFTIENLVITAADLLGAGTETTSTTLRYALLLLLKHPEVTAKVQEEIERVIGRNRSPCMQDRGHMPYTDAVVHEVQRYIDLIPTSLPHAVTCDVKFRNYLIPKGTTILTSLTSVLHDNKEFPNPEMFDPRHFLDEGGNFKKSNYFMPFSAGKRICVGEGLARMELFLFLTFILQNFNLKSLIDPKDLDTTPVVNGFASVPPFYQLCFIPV
Mac1 fbg enh: increases human CD11b/CD18 adhesion to fibrinogen; P05107+P11215; activation, % at 10 µM; 0.07% of 93,000 active; K562 CD11b/CD18 adhesion to fibrinogen, ATPlite luminescence;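 active = 10 µM primary screen giving 50% or more activity, confirmed by 40% or more on retest at that dose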
CYP2C9 inhib: human CYP2C9 inhibition; P11712; CYP2C9 Supersomes, luciferin-H conversion, luminescence; inhibition, % at 5 µM; 20% of 96,000 active; AID 777;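 active = blocking of liver enzyme CYP2C9 beyond about 50% at 5 µM, limit read from the data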
Mac1 fbg inh: inhibitors of human CD11b/CD18 binding to fibrinogen; P05107+P11215; K562 CD11b/CD18 adhesion to fibrinogen, ATPlite luminescence; Mn2+ added to activate the integrin; inhibition, % at 10 µM; 0.54% of 93,000 active; AID 1497;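 active = primary inhibition of 50% or more at 10 µM, then 40% or more on retest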
CYP2C19 activ: cytochrome P450 2C19 (human) activation; recombinant CYP2C19, luciferin-H EGE luminescence; hits give high values; 0 = fully inhibited enzyme, 1 = untreated enzyme; activation factor at 5 µM; 96,000 tested, under 10 active; AID 1025;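 active = activation factor of at least 2 at 5 µM in the primary screen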;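 also: 0 = wells with 2.5 mM tranylcypromine and 1 = vehicle-only wells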
CYP2C9 act: CYP2C9 (human) activation; recombinant CYP2C9, luciferin-H conversion, luminescence; hits give high values; factor 1 = untreated enzyme, 0 = blocked; P11712; activation factor at 5 µM; AID 1024; 1.4% of 96,000 active;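 active = activation factor of 2 or more for CYP2C9 at a 5 µM dose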;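 also: 0 = sulfaphenazole-blocked wells and 1 = vehicle-only wells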
* marks the source's active call; other numbers are inactive results.

`Cc1nnc(SCC(=O)Nc2ccccc2)n1CCc1ccccc1` gave CYP2C19 inh 34, Mac1 fbg enh -5, CYP2C9 inhib 14, Mac1 fbg inh -6, CYP2C19 activ 0.7 and CYP2C9 act 0.9.
For COc1ccc(Br)cc1CNCCSc1nnnn1C the results were CYP2C19 inh 100*, Mac1 fbg enh 0, CYP2C9 inhib 55*, Mac1 fbg inh -4, CYP2C19 activ 0 and CYP2C9 act 0.5.
CCCCCCOC(=O)CCn1[nH]c(=O)c2ccccc2c1=O was read as CYP2C19 inh 56*, Mac1 fbg enh 3, CYP2C9 inhib 54*, Mac1 fbg inh -2, CYP2C19 activ 0.4 and CYP2C9 act 0.5.
`CCNC(=O)C1CC(=O)N(Cc2ccc(F)cc2)C(=Nc2ccc(OC)cc2)S1` (stereo not drawn) gave CYP2C19 inh 55*, Mac1 fbg enh -1, CYP2C9 inhib -56, Mac1 fbg inh 5, CYP2C19 activ 0.5 and CYP2C9 act 1.6.
Cc1ccc(-n2nc(C)c(NS(=O)(=O)c3ccccc3)c2C)cc1C was read as CYP2C19 inh 42, Mac1 fbg enh -3, CYP2C9 inhib 96*, Mac1 fbg inh -5, CYP2C19 activ 0.6 and CYP2C9 act 0.
Cc1nc2ccccc2n1C(=O)c1cc(-c2ccc(Br)cc2)nc2ccccc12 was read as CYP2C19 inh 17, Mac1 fbg enh 0, CYP2C9 inhib 79*, Mac1 fbg inh 6, CYP2C19 activ 0.8 and CYP2C9 act 0.2.
COc1ccc2c(c1)CCc1c(C(=O)NCc3ccc(F)cc3)noc1-2 was read as CYP2C19 inh -16, Mac1 fbg enh -1, CYP2C9 inhib 0, Mac1 fbg inh -2, CYP2C19 activ 1.2 and CYP2C9 act 1.
Screening O=C(O)CSc1ncnc2sc3c(c12)CCC3 returned CYP2C19 inh -4, CYP2C9 inhib 6, CYP2C19 activ 1 and CYP2C9 act 0.9.
`O=S(=O)(NC1CCCCCC1)c1cccc2cccnc12` gave CYP2C19 inh 47, Mac1 fbg enh -5, CYP2C9 inhib 32, Mac1 fbg inh 0, CYP2C19 activ 0.5 and CYP2C9 act 0.7.
COCCn1c(SCC(=O)Nc2ccc(Cl)c(S(=O)(=O)N(C)C)c2)nc2ccccc21 was read as CYP2C19 inh 27, Mac1 fbg enh -1, CYP2C9 inhib 87*, Mac1 fbg inh 14, CYP2C19 activ 0.7 and CYP2C9 act 0.1.
Screening CCOCCCNC(=O)C1c2ccccc2C(=O)N2CCc3ccccc3C12 (stereo not drawn) returned CYP2C19 inh -5, Mac1 fbg enh -3, CYP2C9 inhib 15, Mac1 fbg inh -20, CYP2C19 activ 1.1 and CYP2C9 act 0.9.
Screening CC(C)CN(C(=O)c1nn(C)c(=O)c2ccccc12)c1nc2ccccc2s1 returned CYP2C19 inh 53*, Mac1 fbg enh 12, CYP2C9 inhib 77*, Mac1 fbg inh 15, CYP2C19 activ 0.5 and CYP2C9 act 0.2.
For CCCCNC(=O)NS(=O)(=O)c1ccc(C(=O)OC(C)C)o1 the results were CYP2C19 inh 5, CYP2C9 inhib 69*, CYP2C19 activ 0.9 and CYP2C9 act 0.3.
Screening COc1ccc(N2CSC3=C(C#N)C(c4ccc(OC)c(OC)c4)CC(=O)N3C2)c(OC)c1 (stereo not drawn) returned CYP2C19 inh -2, Mac1 fbg enh 0, CYP2C9 inhib 14, Mac1 fbg inh 8, CYP2C19 activ 1 and CYP2C9 act 0.9.
For COc1ccc(OC)c(NC(=O)CSc2nc3ccccc3c3nc4ccccc4n23)c1 the results were Mac1 fbg enh 42 and Mac1 fbg inh -1.
For CNC(=O)N(C1=NCC(C)(C)S1)c1ccc(F)c(Cl)c1 the results were CYP2C19 inh 91*, Mac1 fbg enh 0, CYP2C9 inhib 51*, Mac1 fbg inh 6, CYP2C19 activ 0.1 and CYP2C9 act 0.5.
For O=S(=O)(NCc1ccccc1)c1ccc2c(c1)OCCO2 the results were CYP2C19 inh 38, Mac1 fbg enh 3, CYP2C9 inhib -3, Mac1 fbg inh 7, CYP2C19 activ 0.6 and CYP2C9 act 1.
For CS(=O)(=O)N(CCc1ccccc1)CC(=O)NCc1cccnc1 the results were CYP2C19 inh 93*, Mac1 fbg enh -1, CYP2C9 inhib 36, Mac1 fbg inh -16, CYP2C19 activ 0.1 and CYP2C9 act 0.6.
For Cc1ccc(OCC(=O)N2CCC(N3CCCCCC3)CC2)cc1 the results were CYP2C19 inh -1, Mac1 fbg enh 2, CYP2C9 inhib -8, Mac1 fbg inh 4, CYP2C19 activ 1 and CYP2C9 act 1.1.
COC(=O)/C(=C/c1c[nH]c2ccccc12)[N+](=O)[O-] was read as CYP2C19 inh -3, Mac1 fbg enh -4, CYP2C9 inhib -16, Mac1 fbg inh 42, CYP2C19 activ 1 and CYP2C9 act 1.2.
For COc1ccc([N+](=O)[O-])cc1NC(=S)NC(NC(=O)C(c1ccccc1)c1ccccc1)C(Cl)(Cl)Cl (stereo not drawn) the results were CYP2C19 inh 16, Mac1 fbg enh -1, CYP2C9 inhib 69*, Mac1 fbg inh -12, CYP2C19 activ 0.8 and CYP2C9 act 0.3.
Cc1ccc(C(C(=O)NC2CCCC2)N2CCc3ccccc32)cc1 (stereo not drawn) was read as CYP2C19 inh 5, Mac1 fbg enh -1, CYP2C9 inhib 13, Mac1 fbg inh 12, CYP2C19 activ 0.9 and CYP2C9 act 0.9.
For O=C(CCCN1C(=O)c2ccccc2C1=O)Nc1ccc(S(=O)(=O)N2CCCCC2)cc1 the results were CYP2C19 inh 63*, Mac1 fbg enh 2, CYP2C9 inhib 94*, Mac1 fbg inh 17, CYP2C19 activ 0.4 and CYP2C9 act 0.1.
`CCOc1ncccc1C(=O)NCc1ccc(C)cc1` gave Mac1 fbg enh -6 and Mac1 fbg inh 19.
CCOC(=O)C(C(=O)NCc1ccc(F)cc1)c1ncc(C(F)(F)F)cc1Cl (stereo not drawn) was read as CYP2C19 inh 22, Mac1 fbg enh 1, CYP2C9 inhib 4, Mac1 fbg inh -22, CYP2C19 activ 0.8 and CYP2C9 act 1.
Screening CC(C)OCCCNS(=O)(=O)c1ccc2c(c1)OCCO2 returned CYP2C19 inh 77*, Mac1 fbg enh 0, CYP2C9 inhib -124, Mac1 fbg inh -32, CYP2C19 activ 0.2 and CYP2C9 act 2.2*.
Screening Cc1ccc(Sc2ccc(/C=N/O)cc2[N+](=O)[O-])cc1 returned CYP2C19 inh 0, Mac1 fbg enh -4, CYP2C9 inhib 64*, Mac1 fbg inh -7, CYP2C19 activ 1 and CYP2C9 act 0.4.
`O=C(COc1ccc2ccccc2c1)NNC(=O)Cc1cccc2ccccc12` gave Mac1 fbg enh 6 and Mac1 fbg inh -4.
Cc1nc2sccc2c(=O)n1-c1cccc(Cl)c1 was read as CYP2C19 inh 70*, Mac1 fbg enh -2, CYP2C9 inhib 14, Mac1 fbg inh 2, CYP2C19 activ 0.3 and CYP2C9 act 0.9.
For COc1cccc(N/C=C(\C#N)c2ccc(OCCCF)cc2)c1 the results were CYP2C19 inh 14, Mac1 fbg enh 5, CYP2C9 inhib 42, Mac1 fbg inh 8, CYP2C19 activ 0.9 and CYP2C9 act 0.6.

Assay outcomes as filed in PubChem BioAssay.
